Data as given in PubChem BioAssay.
“And” between values parts separate entries of the source, which are not always exact repeats. Identical values can stand only once. The source made the active and inactive calls.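 How the source made its calls, unless noted: active means thallium flux through the channel raised or lowered by more than 3 SD from vehicle-only wells, actives on both sides; inactive means the rest.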

Legend:
[1] = liver-stage malaria parasite growth inhibition, primary screen, cell-based, HepG2, luciferase luminescence, HepG2 viability (AID 624349; in the data active means parasite load remaining mostly below about 12%, no sharp cut-off; inactive means mostly above about 10%;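 further: 100% = mean of DMSO negative control wells on the same plate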); settings: P. berghei liver stage in HepG2, luciferase luminescence, concentration not given here; parasite load remaining: stronger effect = lower value; viability: measured here: HepG2 viability without parasites
[2] = Cy5 fluorescence interference with SSB-bound oligo, artefact control for HCV NS3 helicase inhibitor project, biochemical, NIH Clinical Collection, E. coli SSB (AID 743268; call rule not given here)
[3] = test system: Hepatitis C virus NS3 helicase; assay: HCV NS3 helicase inhibitors, primary screen, biochemical, fluorescence polarization, NIH Clinical Collection (AID 743270; call rule not given here); settings: NS3 helicase binding to Cy5-dT15 DNA, stronger effect = higher value, concentration not given here
[4] = molecular target: Single-stranded DNA-binding protein (Escherichia coli (strain K12)) (UniProt P0AGE0); assay: E. coli SSB displacement from DNA, counter-screen for HCV NS3 helicase inhibitor project, biochemical, fluorescence polarization, NIH Clinical Collection (AID 743271; in the data active means inhibition above about 28%); settings: stronger effect = higher value, concentration not given here
[5] = fluorescence interference in NS3h assay format, artefact control for HCV NS3 helicase inhibitor project, biochemical, NIH Clinical Collection (AID 743272; call rule not given here;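 further: HCV NS3 helicase with a Cy5 labelled single stranded DNA probe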); settings: fluorescence interference counterscreen, stronger effect = lower value
[6] = sensitizers of A549 cells to miR-34 induction, primary screen, imaging, A549 dox-inducible miR-34, nuclei and caspase counts (AID 1347080;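 active means compounds whose cell count with miR-34 switched on is under 0.7 times the count with it off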); settings: A549 miR-34 inducible, Hoechst nuclei count, 48 h
[7] = viability rescue of complex I mutant cybrids, primary screen, cell-based, galactose medium, ATP luminescence (AID 1645843;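 active means z-score of at least 1.8 in each of two replicates, scored against plate mean and spread of sample wells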;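 further: positive z means more ATP and so rescue of galactose-driven cybrid death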); settings: complex I mutant cybrid cells, 72 h, stronger effect = higher value
[8] = test system: F380Y; assay: modulators of BK channel variants, profiling panel, selectivity assay, cell-based, U2OS BacMam, thallium flux, beta subunits (AID 1259406); settings: at 30 µM;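 further: initial slope of Thallos dye fluorescence rise after thallium is added; log ratio against the mean of 0.3% DMSO vehicle wells on the same plate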
[9] = test system: F380Y/beta1; assay: as above; settings: at 30 µM
[10] = test system: F380Y/beta2Delta; assay: as above; settings: at 30 µM
[11] = test system: F380Y/beta4; assay: as above; settings: at 30 µM
[12] = molecular target: Calcium-activated potassium channel subunit alpha-1 (Homo sapiens) + Leucine-rich repeat-containing protein 26 (Homo sapiens) (UniProt Q12791+Q2I0M4); assay: as above; settings: F380Y/Slo1WT/gamma1, at 30 µM
Sequence of Calcium-activated potassium channel subunit alpha-1 (Homo sapiens) + Leucine-rich repeat-containing protein 26 (Homo sapiens) (Q2I0M4 whole entry, looked up, one chain of several): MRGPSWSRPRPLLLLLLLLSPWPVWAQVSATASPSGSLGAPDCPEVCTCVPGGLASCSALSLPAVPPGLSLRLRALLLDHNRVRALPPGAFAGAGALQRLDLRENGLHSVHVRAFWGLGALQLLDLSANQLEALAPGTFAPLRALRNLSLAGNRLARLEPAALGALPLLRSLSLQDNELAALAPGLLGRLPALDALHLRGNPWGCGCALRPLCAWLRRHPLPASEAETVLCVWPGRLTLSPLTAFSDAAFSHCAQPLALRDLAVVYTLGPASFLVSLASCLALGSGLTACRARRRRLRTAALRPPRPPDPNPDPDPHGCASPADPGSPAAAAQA

[13] = test system: R275C; assay: as above; settings: at 30 µM
[14] = test system: R275C/beta1; assay: as above; settings: at 30 µM
[15] = test system: R275C/beta2Delta; assay: as above; settings: at 30 µM
[16] = test system: R275C/beta4; assay: as above; settings: at 30 µM
[17] = test system: R275C/Slo1WT/beta2; assay: as above; settings: at 30 µM
[18] = test system: Neuropilin-2 / VEGF-C interaction (human); assay: inhibitors of NRP2–VEGF-C binding, biochemical, microplate binding format, z-score (AID 743281; call rule not given here); settings: microplate NRP2/VEGF-C binding assay; stronger effect = lower value
[19] = modulation of C. elegans fzo-1 (AID 1259413; call rule not given here;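 further: fzo-1 mutant C. elegans worms in liquid wells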); settings: C. elegans fzo-1 modulator screen, mean read-out; stronger effect = higher value
[20] = survival rescue of mitochondrial mutant cells in low glucose, primary screen, MELAS cybrids, Rieske KO mouse fibroblasts, CellTiter-Glo (AID 1508586;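 active means mean z-score across replicates of 1.96 or higher in either the MELAS or the Rieske mutant cell line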;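 further: z relative to plate mean and SD of compound and empty wells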)
[21] = stronger effect = lower value, cell number ratio, induced over uninduced
[22] = measured here: relative caspase fold change +Dox/-Dox
[23] = measured here: total cells with miR-34 induction, stronger effect = lower value
[24] = measured here: total cells without miR-34 induction

C[C@H]1O[C@@H](O[C@H]2[C@@H](O)C[C@H](O[C@H]3[C@@H](O)C[C@H](O[C@H]4CC[C@@]5(C)[C@H](CC[C@@H]6[C@@H]5C[C@@H](O)[C@]5(C)C(C7=CC(=O)OC7)CC[C@]65O)C4)O[C@@H]3C)O[C@@H]2C)C[C@H](O)[C@@H]1O (some centres not stated)
560: cell count [6, 24]
8.28%: viability [1]
inactive: parasite load remaining [1] -5.28% | fluorescence ratio [2] 0.93 | inhibition [3] -1.36% | inhibition [4] 4.86% | fluorescence ratio [5] 0.99 | z-score [7] -0.815 | log fold change Tl+ flux [8] -0.0279 | log fold change Tl+ flux [9] 0.0633 | log fold change Tl+ flux [10] 0.00458 | log fold change Tl+ flux [11] -0.0566 | log fold change Tl+ flux [12] -0.00567 | log fold change Tl+ flux [13] -0.0269 | log fold change Tl+ flux [14] -0.0167 | log fold change Tl+ flux [15] -0.0151 | log fold change Tl+ flux [16] -0.0475 | log fold change Tl+ flux [17] 0.0268
active: fold change [6, 21] 0.475
266: cell count [6, 23]
1.15: fold change [6, 22]

CC(=O)NCCCCCCNC(C)=O
66.5%: viability [1]
inactive: parasite load remaining [1] 100% | fluorescence ratio [2] 1.01 | inhibition [3] -1.19% | inhibition [4] -3.18% | fluorescence ratio [5] 0.97 | z-score [18] -0.47 | mean signal [19] 268 | fold change [6, 21] 0.955 | z-score [7] 0.325 | log fold change Tl+ flux [8] 0.015 | log fold change Tl+ flux [10] -0.0186 | log fold change Tl+ flux [12] 0.0164 | log fold change Tl+ flux [13] 0.0387 | log fold change Tl+ flux [14] 0.0269 | log fold change Tl+ flux [15] -0.0786
9770: cell count [6, 24]
1.58: fold change [6, 22]
9330: cell count [6, 23]

CO[C@H]1C=CO[C@@]2(C)Oc3c(C)c(O)c4c(O)c(c5c(c4c3C2=O)NC2(CCN(CC(C)C)CC2)N=5)=NC(=O)C(C)=CC=C[C@H](C)[C@H](O)[C@@H](C)[C@@H](O)[C@@H](C)[C@H](OC(C)=O)[C@@H]1C
active: log fold change Tl+ flux [9] -0.0974 | log fold change Tl+ flux [13] -0.134
56.4%: viability [1]
inactive: parasite load remaining [1] 46.3% | log fold change Tl+ flux [8] 0.00735 | log fold change Tl+ flux [10] -0.052 | log fold change Tl+ flux [11] -0.0911 | log fold change Tl+ flux [12] -0.0288 | log fold change Tl+ flux [14] 0.0366 | log fold change Tl+ flux [15] -0.0385 | log fold change Tl+ flux [16] 0.0214 | log fold change Tl+ flux [17] 0.0234

CC(=O)O[C@@]12CO[C@@H]1C[C@H](O)[C@@]1(C)C(=O)[C@H](O)C3=C(C)[C@@H](OC(=O)[C@H](O)[C@@H](NC(=O)OC(C)(C)C)c4ccccc4)C[C@](O)([C@@H](OC(=O)c4ccccc4)[C@H]21)C3(C)C
76.2%: viability [1]
inactive: parasite load remaining [1] 78.3% | fluorescence ratio [2] 0.95 | inhibition [3] 5.15% | inhibition [4] 9.14% | fluorescence ratio [5] 0.93 | z-score ([20]; MELAS cybrid survival, CellTiter-Glo 48 h, stronger effect = higher value) -2.05 | log fold change Tl+ flux [8] -0.0323 | log fold change Tl+ flux [9] -0.0744 | log fold change Tl+ flux [10] -0.0313 | log fold change Tl+ flux [11] -0.0802 | log fold change Tl+ flux [12] -0.035 | log fold change Tl+ flux [13] -0.041 | log fold change Tl+ flux [15] 0.0412 | log fold change Tl+ flux [16] 0.0296 | log fold change Tl+ flux [17] 0.000404
0.54: z-score ([20]; Rieske KO mouse fibroblast survival, CellTiter-Glo 72 h)
active: log fold change Tl+ flux [14] 0.104

CO[C@H]1C=CO[C@@]2(C)Oc3c(C)c(O)c4c(O)c(c5c(nc6cc(C)ccn65)c4c3C2=O)NC(=O)C(C)=CC=C[C@H](C)[C@H](O)[C@@H](C)[C@@H](O)[C@@H](C)[C@H](OC(C)=O)[C@@H]1C
active: log fold change Tl+ flux [8] -0.487 | log fold change Tl+ flux [9] -0.224 | log fold change Tl+ flux [10] -0.411 | log fold change Tl+ flux [11] -0.508 | log fold change Tl+ flux [12] -0.124 | log fold change Tl+ flux [13] -0.242
inactive: parasite load remaining [1] 97.9% | fluorescence ratio [2] 0.98 | inhibition [3] 1.19% | inhibition [4] 1.44% | fluorescence ratio [5] 1.01 | log fold change Tl+ flux [14] 0.0122 | log fold change Tl+ flux [15] -0.0244 | log fold change Tl+ flux [16] -0.0127 | log fold change Tl+ flux [17] -0.00936
78.8%: viability [1]

CN(C)S(=O)(=O)c1ccc2c(c1)/C(=C\CCN1CCNCC1)c1ccccc1S2
9850: cell count [6, 23]
10600: cell count [6, 24]
1.35%: viability [1]
inactive: parasite load remaining [1] -2.22% | fluorescence ratio [2] 1.07 | inhibition [3] -0.45% | inhibition [4] 1.81% | fluorescence ratio [5] 0.96 | fold change [6, 21] 0.93 | z-score [7] -0.06 | log fold change Tl+ flux [8] -0.0239 | log fold change Tl+ flux [9] -0.0463 | log fold change Tl+ flux [10] -0.0723 | log fold change Tl+ flux [11] -0.0323 | log fold change Tl+ flux [12] -0.0624 | log fold change Tl+ flux [13] -0.0283 | log fold change Tl+ flux [14] 0.0522 | log fold change Tl+ flux [15] 0.019 | log fold change Tl+ flux [16] 0.0353 | log fold change Tl+ flux [17] 0.0468
1.32: fold change [6, 22]

CC12C=CC(=O)C=C1CC[C@@H]1[C@@H]2C(=O)CC2(C)[C@H]1CC[C@]2(O)C(=O)CO (some centres not stated)
inactive: mean signal [19] 237

CN(C)c1ccc(O)c2c1C[C@H]1C[C@H]3[C@H](N(C)C)C(=O)C(C(N)=O)=C(O)C3(O)C(=O)C1=C2O (some centres not stated)
inactive: mean signal [19] 263

CN(C)CC/C=C1/c2ccccc2COc2ccccc21
active: log fold change Tl+ flux [8] 0.124 | log fold change Tl+ flux [10] 0.0845
1.31 and 1.98: fold change [6, 22]
9460 and 10600: cell count [6, 24]
8570 and 9810: cell count [6, 23]
inactive: parasite load remaining [1] 72.1% and 22.2% and 49.1% | fluorescence ratio [2] 0.97 | inhibition [3] -1.98% | inhibition [4] -0.1% | fluorescence ratio [5] 0.93 | z-score [18] -0.308 | fold change [6, 21] 0.906 and 0.927 | z-score [7] -0.705 | log fold change Tl+ flux [12] 0.0355 | log fold change Tl+ flux [13] 0.0343 | log fold change Tl+ flux [14] 0.0624 | log fold change Tl+ flux [15] 0.0478
73% and 104% and 60.2%: viability [1]
